In the library only some 4.7% were active in any assay of this set; here they are far more common.
D1 antag – antagonists of human D1 dopamine receptor; activity change, negative = inhibition, % at 10 µM; AID 504652; actives 3.2% (n = 360,000); HEK293 TREx D1 cells, calcium flux, dopamine EC80; active compounds read low; in the data active means activity change below about -30%; further: on the % scale 0 is the no-effect control and ±100 the full control effect
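After overnight tetracycline induction at 30 C, force-coupled D1 HEK293 cells took up a no-wash calcium dye at room temperature. Compounds were added and monitored 180 s, and the response to EC80 dopamine was then recorded.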
D1 potentiator – potentiators of human D1 dopamine receptor; HEK293 TREx D1 cells, calcium flux, dopamine EC20 potentiation; AID 504651; P21728; actives 0.036% (n = 360,000); potentiation, % at 10 µM; in the data active means potentiation above about 30%; further: 0% is about no effect
TRHR PAM – TRH receptor (human) allosteric enhancement; TRHR cells, fluo-8 calcium fluorescence, EC20 TRH enhancement; AID 493056; actives 0.66% (n = 360,000); enhancement, % at 2 µM; P34981; in the data active means enhancement above about 30%; further: 0% is about no effect
Target sequence (P34981 whole entry, looked up): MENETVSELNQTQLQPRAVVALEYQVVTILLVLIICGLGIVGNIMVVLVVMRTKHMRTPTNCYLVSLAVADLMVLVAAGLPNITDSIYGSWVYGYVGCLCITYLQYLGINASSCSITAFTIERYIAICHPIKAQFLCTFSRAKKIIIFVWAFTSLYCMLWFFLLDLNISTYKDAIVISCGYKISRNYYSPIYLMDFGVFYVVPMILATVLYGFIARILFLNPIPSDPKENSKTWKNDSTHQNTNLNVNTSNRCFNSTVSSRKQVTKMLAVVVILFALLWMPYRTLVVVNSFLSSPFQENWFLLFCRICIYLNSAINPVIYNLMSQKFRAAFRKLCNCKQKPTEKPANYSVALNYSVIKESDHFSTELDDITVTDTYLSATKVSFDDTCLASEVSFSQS
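TRHR-expressing cells loaded with fluo-8 calcium dye were read kinetically (ex 480/em 530) during compound addition, then stimulated with an EC20 of TRH (10 nM final). Enhancement of the Gq-mediated intracellular calcium response was scored.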
D1 agonist – activates the human D1 dopamine receptor; HEK293 T-REx D1 cells, calcium flux, agonist mode; activation, % at 2 µM; P21728; actives 1% (n = 360,000); AID 504660; further: 0% is about no effect
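Tetracycline-induced HEK293 TREx D1 cells, force-coupled to calcium signalling, were dye-loaded with a no-wash calcium kit. Compound was pin-added after a 10 s baseline. Fluorescence was read kinetically at 1 cycle/s for 180 s, with calcium rises flagged as agonism.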
TRHR ag – activates the human TRH receptor; AID 493084; activation, % at 2 µM; actives 0.18% (n = 360,000); TRHR cells, calcium flux fluo-8, FDSS agonist mode; further: 0% is about no effect
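Steps: seed TRHR cells overnight; add fluo-8 no-wash Ca dye, RT 30 min–1.5 h; record 10 s baseline; pin-transfer compounds; monitor fluorescence 1 cycle/s for the agonist window. Calcium increases flag candidate agonists.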
Starred values were filed as active, the others as inactive; nt = no result given; ! = not confirmed by another sample. Unless noted, no stated cut-off is given here; in the data, active means activation above about 30%; inactive means the rest.

SMILES	D1 antag	D1 potentiator	TRHR PAM	D1 agonist	TRHR ag
COc1ccc(CCNCc2ccc(Br)cc2)cc1OC	-11	-9	14	43*	0
c1ccc2c3c([nH]c2c1)C1(CCNCC1)NCC3	6	-3	9	2	1
CCN(CC)c1ccc(/C=C2\C(=O)NC(=O)N(Cc3ccco3)C2=O)cc1	-46*	-4	1	2	0
CN1C(=O)C(=Cc2ccc(N3CCOCC3)o2)C(=O)N(C)C1=O	15	-2	14	45*	0
O=C(COc1ccccc1Cl)N1CCN(CCc2ccccn2)CC1	5	0	17	13	-1
Oc1ccc(Cl)cc1CN1CCN(Cc2ccccc2)CC1	-3	-8	31*	3	1
CN1CCc2cccc(Cl)c2CC1	-64*	-7	0	0	1
Cc1ccc(-n2c(/C=C/c3ccc(Br)s3)nc3ccccc3c2=O)cc1C	38	-2	-19	3	1
CCN(CC)CCCN=C(C)c1c(O)n(-c2ccccc2)c(=O)[nH]c1=O	6	-1	0	4	1
O=c1[nH]c(O)c(N=Nc2ccc3c(c2)OCCO3)c(=O)[nH]1	38	-1	-2	1	1
COc1ccc(OC)c(CCNCc2c(C(=O)O)c(C)n(Cc3ccc(F)cc3Cl)c2C)c1	-5	-1	-4	2	0
COc1ccc(C[C@@H]2c3cc(O)c(OC)cc3CCN2C)cc1O	-88*	-11	-7	0	0
NCCc1ccc(OCc2ccccc2)c(OCc2ccccc2)c1	11	-2	2	34*	4
Nc1c(C(=O)Nc2ccc(Br)cc2F)sc2nc3c(cc12)N1CCC3CC1	-32*	-5	5	1	-4
N#CCN1CCN(c2ccc(C(F)(F)F)cc2)CC1	-50*	-9	15	1	0
CS(=O)(=O)N1CCCC(C(=O)N2CCC3(CC2)OCCO3)C1 (stereo not given)	-34*	-1	10	1	0
Cc1ccc(-n2c(/C=C/c3cccs3)nc3ccccc3c2=O)cc1C	-6	2	-16	2	0
O=C(N=Nc1c(O)[nH]c(=O)[nH]c1=O)C1COc2ccccc2O1 (stereo not given)	-37*	-10	-7	2	0
CC1=CC(=C2C(=O)NC(=S)NC2=O)C=C(C(F)(F)F)N1CCc1ccccc1	7	3	4	1	1
COC(=O)c1ccc(NC(=O)c2cccn(Cc3ccccc3C)c2=O)cc1	2	6	-3	2	1
CCC(=NCCCN(CC)CC)c1c(O)n(-c2ccccc2)c(=O)[nH]c1=O	-33*	-2	-2	1	0
CN1C2CCC1CC(OC(=O)c1ccc(Cl)cc1)C2 (stereo not given)	2	-2	3	6	1
N#Cc1cc2c(nc1SCC(=O)Nc1ccc(F)c(Cl)c1)C1CCN2CC1	5	-1	6	1	0
COc1ccc(CCNCc2ccncc2)cc1OC	-22	-2	5	2	0
CCCOc1ccc(C2SCC(=O)Nc3c2c(C)nn3-c2cccc(C)c2)cc1OC (stereo not given)	4	6	-7	-1	-1
SMILES	D1 antag	D1 potentiator	TRHR PAM	D1 agonist	TRHR ag
CCOc1ccc(N2C(=O)NC(=O)/C(=C\c3ccccc3[N+](=O)[O-])C2=O)cc1	-46*	5	-2	1	1
CCCCCc1nc2c(c(=O)c3ccccc3n2C)c(=O)n1C1CCCCCC1	-55*	7	-7	191*	23
O=C1NC(=O)C(=C/C=C/c2coc3ccc(Br)cc3c2=O)C(=O)N1	1	-2	10	83*	41*
Cc1ccc(NC(=O)Cn2cc(C(=O)c3ccccc3)c3ccccc32)cc1	-12	-8	10	11	-1
CNS(=O)(=O)c1ccc(N=Cc2c(O)n(-c3cccc(C)c3)c(=O)[nH]c2=O)cc1	-10	0	-5	3	0
CCCCn1c(C)c(C(=O)OCC)c2c(CN3CCCC3)c(O)ccc21	-9	-5	-3	3	0
O=[N+]([O-])c1ccc(N2CCNCC2)cc1N1CCCCC1	-11	1	10	9	1
N#Cc1cccc(NC(=O)CSc2nc3c(cc2C#N)N2CCC3CC2)c1	-7	0	-4	0	1
Cc1cc2c(C(F)(F)F)cc(=O)oc2c2c1NCCC2	-9	4	21	113*	91*
COc1ccc(N2C(=O)NC(=O)/C(=C\c3ccccc3[N+](=O)[O-])C2=O)cc1	-3	0	4	1	1
Cc1cccc(-n2c(/C=C/c3ccccc3O)nc3ccccc3c2=O)c1	-7	-2	3	8	3
O=c1cc(C(F)(F)F)c2cc3c4c(c2o1)CCCN4CCC3	-65*	-8	6	330*	240*
CCCCn1c(O)c(/C(C)=N/NC(=O)Nc2ccccc2)c(=O)[nH]c1=O	0	-8	35*	0	0
Cc1cccc(N2CCc3c2nc2ccccc2c3N)c1	-32*!	-9	4	6	1
C#CCN1CCN(c2ccc(F)cc2)CC1	9	-5	-6	1	-1
O=C1NC(=O)N(Cc2ccc(F)cc2)C(=O)/C1=C\C=C\c1ccco1	-4	3	-5	13	10
O=C(Nc1ccc2c(c1)OCO2)c1cccn(Cc2ccc(F)cc2)c1=O	nt	0	-2	0	0
Cc1cccc(-n2c(O)c(/C=C/C=Nc3ccccc3)c(=O)[nH]c2=O)c1	-1	2	-2	34*	19
COC(=O)C1=C(c2c(C)noc2C)C[C@@H]2CC[C@H]1N2C(=O)NCc1ccc(C(F)(F)F)cc1	-5	0	-4	0	-1
O=C1NC(=O)N(Cc2ccccc2)C(=O)/C1=C\c1ccco1	-32*	-1	3	3	7
Fc1ccccc1N1CCN(Cc2c(F)cccc2F)CC1	2	-1	37*	0	-1
Cc1[nH]c2ccccc2c1CCCNC1CCCCC1	-2	-3	-3	37*	2
COc1ccccc1-c1nn2c(=O)cc(CN3CCN(C(=O)COc4ccccc4Cl)CC3)nc2s1	-1	0	-2	1	-1
COC(=O)C1=C(c2ccc(OC(F)(F)F)cc2)C[C@@H]2CC[C@H]1N2C(=O)NC1CC1	2	-5	-2	1	0
CN1[C@@H]2CC[C@H]1CC(OC1c3ccccc3CCc3ccccc31)C2 (stereo not given in full)	-43*	3	2	44*	-1
COc1cc2c(cc1O)[C@@H]1Cc3ccc(OC)c(O)c3CN1CC2	-90*	-7	-2	-1	0
CCN(CC)c1ccc(/C=C2/C(=O)NC(=O)N(CC3CCCO3)C2=O)cc1 (stereo not given)	-4	4	-5	1	0
Nc1cc(N2CCNCC2)c([N+](=O)[O-])cc1Cl	-42*	-15	4	3	0

High-throughput results as filed in PubChem BioAssay.
